# According to PubChem BioAssay:
# Active and inactive are the calls of the source. Unless noted, the rule behind the calls is not given here.
# What was measured:
# [1] = system: Wnt5a (protein binding on small-molecule microarray); assay: Wnt5a binders on small-molecule microarray, primary screen, biophysical, 635/667 nm fluorescence (AID 1142); details: 635 nm fluorescence, higher = more signal;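 note: fluorescence read at 667 nm with signal to noise per printed feature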
# [2] = cell viability in Huh7 cells, primary screen, cytotoxicity control for HCV replication inhibitor project, CellTiter-Glo luminescence, basal, 48 h (AID 1143); details: Huh7 HCV replicon, higher = more signal, called active from +8 up or from −8 down;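 note: Huh7 hepatoma cells carrying a hepatitis C replication reporter with no stimulus; test concentration not given here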
# [3] = P. aeruginosa biofilm formation inhibitors, primary screen, PAO1 strain, BacTiter-Glo luminescence, LB-PBS (AID 1144); details: 12 h, higher = more signal
# [4] = CREB reporter modulators without forskolin, primary screen, cell-based, PC12, CRE-LacZ reporter, unstimulated (AID 1145); details: no forskolin, luminescence, 4.5 h, higher = more signal, called active from +8 up or from −8 down
# [5] = CREB reporter modulators under forskolin, primary screen, cell-based, PC12, CRE-LacZ reporter, forskolin-stimulated (AID 1146); details: luminescence, 4.5 h, higher = more signal, called active from +8 up or from −8 down;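 note: PC12 cells with 6xCRE LacZ reporter stimulated by forskolin 10 µM; beta-galactosidase reporter signal reflecting CREB driven transcription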
# [6] = biological target: Streptavidin (Streptomyces avidinii) (UniProt P22629); assay: streptavidin binders on small-molecule microarray, primary screen, artefact control for SMM compound annotation, biophysical, 635/667 nm fluorescence (AID 1147); details: streptavidin binding, higher = more signal;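 note: signal reflects streptavidin binding to arrayed compounds as a control protein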
# Streptavidin (Streptomyces avidinii), sequence (P22629 whole entry, looked up): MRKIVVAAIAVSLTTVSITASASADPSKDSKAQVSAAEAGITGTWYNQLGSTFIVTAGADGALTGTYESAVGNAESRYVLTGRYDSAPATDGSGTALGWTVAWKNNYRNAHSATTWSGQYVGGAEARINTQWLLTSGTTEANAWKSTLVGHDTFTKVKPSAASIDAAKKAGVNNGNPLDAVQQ
# [7] = small-molecule binders of probe aInhba, primary screen, biochemical, small-molecule microarray, 635/667 nm fluorescence (AID 1148); details: higher = more signal;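 note: score merges 667nm spot fluorescence with signal-to-noise for antibody binding to printed compounds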
# [8] = biological target: Torsin-1A (Homo sapiens) (UniProt O14656); assay: torsin A binders from cell lysate, primary screen, small-molecule microarray, wild-type, 635/667 nm (AID 1149); details: COS7 hTOR1A-WT lysate, 635 nm fluorescence, higher = more signal
# Torsin-1A (Homo sapiens), sequence (O14656 whole entry, looked up): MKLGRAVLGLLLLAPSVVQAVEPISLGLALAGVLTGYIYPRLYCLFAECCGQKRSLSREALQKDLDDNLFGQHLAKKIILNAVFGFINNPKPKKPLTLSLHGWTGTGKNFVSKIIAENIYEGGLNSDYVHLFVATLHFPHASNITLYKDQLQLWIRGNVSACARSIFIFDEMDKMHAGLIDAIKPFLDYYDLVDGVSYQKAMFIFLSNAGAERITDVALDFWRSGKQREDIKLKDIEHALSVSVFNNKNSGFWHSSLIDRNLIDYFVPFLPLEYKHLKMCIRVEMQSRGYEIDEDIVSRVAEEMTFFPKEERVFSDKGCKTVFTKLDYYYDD
# [9] = biological target: Torsin-1A (Homo sapiens) (UniProt O14656); assay: small-molecule binders of mutant TOR1A in lysate, primary screen, cell lysate, small-molecule microarray, COS7 lysate, 635/667 nm fluorescence (AID 1150); details: COS7 hTOR1A mutant lysate, 635 nm fluorescence, higher = more signal;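 note: score pools 667 nm emission and signal to noise measuring lysate protein binding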
# [10] = system: Sonic hedgehog protein (Shh); assay: small-molecule binders of Shh protein, primary screen, biochemical, small-molecule microarray, 635/667 nm fluorescence (AID 1151); details: small-molecule microarray binding, 635 nm fluorescence; higher = more signal;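 note: Shh protein binding to compounds spotted on small-molecule microarray slides; score combines spot fluorescence intensity with signal-to-noise across triplicate slides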
SMILES,composite z-score [1],z-score [2],z-score [3],z-score [4],z-score [5],composite z-score [6],composite z-score [7],composite z-score [8],composite z-score [9],composite z-score [10]
CCCNC(=O)[C@@]1(c2ccc([N+](=O)[O-])cc2)CC(=O)N(CC23CC4CC(CC(C4)C2)C3)[C@@H]1c1ccc(CO)cc1,0.4,-5.17 (inactive),-0.293 (inactive),0.531 (inactive),-0.312 (inactive),-0.204,-0.272,0.0865,0.319,0.34
C=CC(COC(C)=O)NS(=O)(=O)c1ccc(Br)cc1 (stereo not given),0.136,0.0481 (inactive),0.465 (inactive),2.39 (inactive),1.33 (inactive),0.923,-0.105,0.211,0.385,0.948
COCCOC(=O)N1C(=O)[C@@]2(c3cc(C#CCCO)ccc31)[C@H](C(=O)NC[C@H](O)c1ccccc1)[C@H]1C(=O)O[C@H](c3ccccc3)[C@H](c3ccccc3)N1[C@@H]2c1ccc(O)cc1,0.0418,-0.612 (inactive),-1.16 (inactive),-1.29 (inactive),-0.201 (inactive),0.276,-0.0136,0.581,1.12,1.79
CC(C)C[C@@H]1NC(=O)[C@H]2C[C@@H](C(=O)NCCCCCCNC(=O)CS)[C@@H](c3cccc(OCCO)c3)N2C1=O,1.35,0.263 (inactive),-0.436 (inactive),-1.49 (inactive),-1.47 (inactive),0.357,0.0574,1.53,1.67,2.13
C=CCC(OC(C)=O)[C@@H]1[C@@H](N(Cc2cc3ccccc3o2)C(=O)c2ccc(C)cc2)c2cc(OCCCO)ccc2N1C(=O)c1ccc2ccccc2c1 (stereo not given in full),0.132,0.0491 (inactive),-0.571 (inactive),3.93 (inactive),0.697 (inactive),0.0282,-0.0963,-0.353,-0.0172,0.218
C=C[C@@H](COC(C)=O)N(Cc1ccccc1[N+](=O)[O-])S(=O)(=O)c1ccc(Br)cc1,0.521,-4.76 (inactive),-1.65 (inactive),-0.0108 (inactive),-1.41 (inactive),1.16,-0.104,0.55,1.58,1.97
CCCCCCCCCCC(O)C1C=CC2C(=O)N(Cc3ccccc3)C(=O)C2N1n1cnnc1 (stereo not given),0.418,-4.02 (inactive),-0.0968 (inactive),-0.0137 (inactive),-0.728 (inactive),0.744,0.437,0.0668,0.567,-0.778
CN(C)CCCCCCNC(=O)[C@H]1C[C@H]2C(=O)N[C@@H](CCCCN)C(=O)N2[C@H]1c1ccc(O)cc1,1.79,0.253 (inactive),-0.26 (inactive),0.0124 (inactive),0.737 (inactive),2.68,1.39,3.35,3.24,2.05
COCCCNC(=O)[C@@]1(CCC(=O)OC(C)(C)C)N=C(c2ccc(OCCCO)cc2)O[C@H]1c1ccccc1CN=[N+]=[N-],1.01,-0.0523 (inactive),0.0993 (inactive),-0.538 (inactive),0.286 (inactive),1.01,0.329,1.23,1.51,0.103
C=CC(=C)C1=CCO[C@@H]1[C@H]1CCCN1S(=O)(=O)c1ccccc1[N+](=O)[O-],0.224,-0.169 (inactive),-0.484 (inactive),0.124 (inactive),0.619 (inactive),0.909,-0.0221,0.343,0.136,1.84
CC(C)=CCCC(C)=CC(O)C1C=CC2C(=O)N(c3ccccc3)C(=O)C2N1Nc1ccccc1 (stereo not given),0.744,0.311 (inactive),-0.786 (inactive),0.819 (inactive),1.7 (inactive),2.04,0.596,0.0777,0.253,0.0068
CN(C)CCCNC(=O)[C@@]1(Cc2ccccc2I)c2ccccc2C(=O)N(Cc2ccccc2C(F)(F)F)[C@H]1c1ccc(CO)cc1,-0.753,-5.77 (inactive),-0.233 (inactive),0.351 (inactive),-0.742 (inactive),0.154,-0.162,-1.08,0.135,-0.678
C=CCOC(=O)[C@H]1[C@@H]2C(=O)O[C@@H](c3ccccc3)[C@@H](c3ccccc3)N2[C@@H](c2ccc(OCCOC(=O)[C@@H]3C[C@@H]4C(=O)NCC(=O)N4[C@@H]3c3ccc(O)cc3)cc2)[C@]12C(=O)Nc1ccccc12,0.773,-0.987 (inactive),-0.759 (inactive),0.0205 (inactive),-0.979 (inactive),-0.0156,-0.0221,0.342,0.767,2.28
COCCOC(=O)N1C(=O)[C@@]2(c3ccccc31)[C@H](c1ccc(O)cc1)N1[C@H](c3ccccc3)[C@H](c3ccccc3)OC(=O)[C@H]1[C@@H]2C(=O)N1CCc2cc(OC)c(OC)cc2C1,0.633,-3.64 (inactive),-1.29 (inactive),0.0776 (inactive),-0.654 (inactive),-0.162,0.223,0.419,0.697,2.1
CCOC(=O)C1=CCC(c2ccc([N+](=O)[O-])cc2)N(S(=O)(=O)c2ccc(C)cc2)C1 (stereo not given),0.0898,-3.94 (inactive),0.203 (inactive),0.687 (inactive),0.264 (inactive),0.653,0.111,0.242,0.103,-0.377
O=C1C2C=CC(C(O)c3ccc(-c4ccccc4)s3)N(n3cnnc3)C2C(=O)N1Cc1ccccc1 (stereo not given),-0.18,-0.291 (inactive),-0.669 (inactive),0.481 (inactive),0.288 (inactive),-0.116,-0.0087,-0.412,-0.468,-0.683
C=CC[C@@H](OC(=O)Nc1ccc(OC)cc1)c1ccc(O)c2ccccc12,0.42,-4.89 (inactive),-1.39 (inactive),1.01 (inactive),4.3 (inactive),0.737,0.241,1.31,0.625,2.03
CN(C)C(=O)[C@@]1(CCC(=O)OC(C)(C)C)N=C(c2ccc(OCCCO)cc2)O[C@H]1c1ccccc1,0.257,-4.42 (inactive),-0.573 (inactive),0.195 (inactive),-1.4 (inactive),0.0732,0.776,0.635,1.74,-0.467
Cc1ccc(S[C@]2(C(=O)NCC(C)C)CC(=O)N(Cc3ccccc3)[C@@H]2c2ccc(CO)cc2I)cc1,0.185,-2.48 (inactive),0.229 (inactive),0.856 (inactive),1.27 (inactive),0.176,0.0422,0.298,0.835,2.21
